Measurements taken from PubChem BioAssay (NCI).
About 83,000 compounds went through this panel and 20% of them were active in at least one assay; those are over-represented in the sample as a whole.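 In brief: 96-well plates, 48 h treatment, single concentration, percent growth endpoint.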 A number with no mark means an inactive call. Active and inactive are the calls of the source. How the source made its calls: active means growth percent below 10; inactive means the rest.

Assays:
Assay in all cases: NCI-60 one-dose screen, 48 h (100 = growth as untreated, 0 = no growth, -100 = all killed)
Settings in all cases: 10 µM unless noted
[1] = test system: T-47D breast
[2] = test system: BT-549 breast
[3] = test system: MDA-MB-435 melanoma
[4] = test system: SW-620 colon
[5] = test system: MCF7 breast
[6] = test system: HCT-116 colon
[7] = test system: HCC-2998 colon
[8] = test system: KM12 colon

Compound	growth [1]	growth [2]	growth [3]	growth [4]	growth [5]	growth [6]	growth [7]	growth [8]
COc1cc(Br)c(-c2nc(-c3ccccc3)c(-c3ccccc3)n2Cc2ccccc2)cc1OC	35.8%	75.9%	59.8%	73.4%	38.3%	30.3%	67.9%	49.6%
COc1ccc2c(c1)OC(N)=C(C#N)C2c1ccc(F)cc1 (configuration not stated)	40.7%	20.1%	-4.14% (active)	18.6%	18.1%	24.9%	54.5%	26.4%
CCCCN(CCCC)c1ccc(C(=N)c2ccc(N(C)C)cc2)cc1	-23.3% (active)	-72.4% (active)	-74.1% (active)	-85.2% (active)	-52.9% (active)	-100% (active)	-47.5% (active)	-50.5% (active)
CCOc1ccccc1C(=O)N1CCN(c2cc(Cl)cc(Cl)c2)CC1	49%	-13.2% (active)	-12.8% (active)	22.9%	15.2%	-6.57% (active)	16.4%	8.79% (active)
CC1=C[S+](c2ccccc2)c2cccc3cc4ccccc4c1c23 (configuration not stated)	-51.9% (active)	-10.9% (active)	0.153% (active)	-13.4% (active)	-49.9% (active)	-87.6% (active)	-89.4% (active)	-88% (active)
COc1cc(Cn2cc3c(c2)-c2onc(CO)c2CC3)cc(OC)c1OC	93.2%	98.6%	72%	87%	86.8%	84%	101%	90.9%
COc1cc(NC(C)CCCN2C(=O)c3ccccc3C2=O)c2ncccc2c1OC (configuration not stated)	66.8%	91.2%	92.1%	84.7%	41.8%	84.5%	124%	80.2%
COc1ccc(NC(=O)Nc2ccc(-c3ccc(OC)c(OC)c3)nc2C)cc1	60.4%	50.4%	65.2%	64.8%	65.1%	49.4%	83.1%	45.3%
CCOC(=O)c1[nH]c(-c2ccc(Cl)cc2)cc1-c1cccnc1	5.56% (active)	29.4%	-38% (active)	25.4%	22.2%	9.8% (active)	29.9%	19.8%
CCCCCCCC(=O)SCC/C=C/[C@@H]1CC(=O)NCc2nc(cs2)C2=N[C@@](C)(CS2)C(=O)N[C@@H](C(C)C)C(=O)N1	-25.6% (active)	40.1%	6.04% (active)	26.9%	13.2%	-30.3% (active)	-6.96% (active)	8.82% (active)
COc1ccc(Cl)cc1NC(=O)c1cc2c(n1C)-c1nc(NC(=O)C(C)(C)C)sc1CC2	64.5%	94.6%	102%	107%	79.4%	85.4%	118%	94.8%
O=C1COc2ccccc2C(=O)N1CCCCN1CCCCC1	51.3%	78.7%	104%	84.6%	79.6%	57.8%	109%	90.2%
COc1ccc(-n2c(-c3ccc(NC(=O)CCCl)cc3)nnc2-c2cc(OC)c(OC)c(OC)c2)cc1	25.3%	66.6%	54.9%	54.5%	23.2%	35.7%	43.2%	15.4%
NS(=O)(=O)c1ccc(-n2nc(-c3ccc(Cl)cc3)ccc2=O)cc1	95.2%	92.9%	43.5%	93.1%	86.2%	99.6%	102%	69.7%
O=C(O)c1cc2ccccc2cc1Nc1ccccc1	89.3%	113%	103%	105%	76.2%	89.7%	99.1%	109%
COc1ccc(-c2nn(-c3ccc(NC(=O)Nc4cc(C(F)(F)F)cc(C(F)(F)F)c4)cc3)cc2-c2ccncc2)cc1Cl	25.3%	17.5%	8.04% (active)	19.5%	15.5%	2.45% (active)	12.3%	7.63% (active)
C=C1C(=O)O[C@H]2[C@H]1CC/C(COC(=O)c1cccc3ccccc13)=C\CC[C@@]1(C)O[C@@H]21	-60% (active)	-45.1% (active)	-54.2% (active)	-52.8% (active)	-42.9% (active)	-93.8% (active)	62.7%	19.9%
CCCCn1c(-c2cccc(OC)c2)nc2cc(OC)c(OC)cc2c1=O	91.6%	283%	115%	102%	97.9%	89.3%	103%	108%
CC1(C)Cc2c(Br)c(Br)c(Br)c(OCC(O)CN3CCN(c4ccccn4)CC3)c2O1 (configuration not stated)	88.5%	101%	66.8%	85.5%	67.6%	55.5%	92.7%	80.7%
O=C(NC(=S)Nc1ccc(Cl)cc1)c1ccccc1	105%	131%	96.9%	109%	59.2%	92.5%	106%	124%
Cc1ccc(Cn2cc(COc3ccc4c5ccnc(C)c5n(CCCc5ccccc5)c4c3)nn2)cc1	89.9%	90.1%	106%	89.5%	86.2%	60%	102%	97.9%
CCN1CCN(Cc2ccc(NC(=O)Nc3cccc(-n4ccc5c(NC(=O)c6ccccc6)nccc54)c3)cc2C(F)(F)F)CC1	74.7%	89.5%	9.58% (active)	86.6%	31.4%	75.8%	102%	53.1%
O=C(CSc1nnc(-c2ccc(Cl)cc2)o1)Nc1ccc(C(=O)/C=C/c2ccccc2)cc1	107%	99.8%	91.4%	101%	53.1%	65.7%	106%	100%
CN(C)c1ccc2cc(-c3nc4ccccc4s3)c(N)nc2c1	48.5%	61.8%	5.06% (active)	43.6%	19.7%	43.8%	77.6%	26.9%
O=C(Nc1ccc(-n2ccc3c(NC(=O)c4ccccc4)ncnc32)cc1)Nc1ccc(Cl)c(C(F)(F)F)c1	12%	56%	7.71% (active)	12.6%	-51.3% (active)	-77.6% (active)	30.8%	-25.4% (active)
CC1(C)N=C(N)N=C(N)N1c1ccc(F)c(C(F)(F)F)c1	91.1%	61.5%	40.6%	30.2%	26.8%	19.8%	34.3%	27.2%
COc1cc(-c2nc3ccccc3s2)ccc1OCc1nc2n(n1)S(=O)(=O)c1ccccc1N2c1ccccc1	101%	104%	107%	102%	105%	99.5%	129%	101%
CC(=O)Oc1ccc(C(OC(C)=O)OC(C)=O)cc1	72.1%	94.2%	104%	112%	98.5%	92.8%	97.2%	98.6%
O=c1c2ccccc2sc2c(NCCN3CCOCC3)nc3ccccc3c12	52.2%	73.7%	70.1%	18%	43.7%	42.5%	54.2%	30%
